Source: the supplement of paper PMC6555819

Tests used:
Assay in all cases: PBM binding z-score (relative to random genomic background probes); higher = stronger binding; sequences stand for … in GC…GCGATTGACAGCGTAGAATGAAGG
[1] = test system: FXR:RXRa (NR concentration 270 nM, RXRa partner concentration 90 nM)
Summary of the method: (§1)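 Probes were double-stranded and carried 34-nt variable regions with direct-repeat seeds, single-nucleotide variants, half-site ablations and random human genomic background sequences, printed on custom Agilent 4×180K protein-binding microarrays. Arrays were incubated 1 h with ligand-free nuclear receptor dimers in PBS pH 7.4, 2% milk, 0.02% Triton X-100, 1 mM DTT, 0.2 mg/mL BSA and 0.4 mg/ml salmon testes DNA. Antibodies against each partner (one per run) detected binding, and scanned fluorescence was regression-normalized. Binding z-scores use the random background probes as reference.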

[2] = test system: LXRa:RXRa (NR concentration 270 nM, RXRa partner concentration 90 nM)
Summary of the method: as §1

[3] = test system: LXRa homodimer (NR concentration 270 nM)
Summary of the method: as §1

[4] = test system: LXRb:RXRa (NR concentration 270 nM, RXRa partner concentration 90 nM)
Summary of the method: as §1

[5] = test system: LXRb homodimer (NR concentration 270 nM)
Summary of the method: as §1

[6] = test system: PPARa:RXRa (NR concentration 270 nM, RXRa partner concentration 90 nM)
Summary of the method: as §1

[7] = test system: PPARg:RXRa (NR concentration 180 nM, RXRa partner concentration 90 nM)
Summary of the method: as §1

[8] = test system: PPARg:RXRa 270nM:90nM, anti-RXR (NR concentration 270 nM, RXRa partner concentration 90 nM)
Summary of the method: as §1

[9] = test system: PPARg:RXRa 30nM:10nM, anti-RXR (NR concentration 30 nM, RXRa partner concentration 10 nM)
Summary of the method: as §1

[10] = test system: PPARg:RXRa 90nM:30nM, anti-RXR (NR concentration 90 nM, RXRa partner concentration 30 nM)
Summary of the method: as §1

[11] = test system: PPARg:RXRa DBDmut IVT, anti-RXR (DBD mutation: RXRa K156A/R161A, NR concentration 270 nM, RXRa partner concentration 90 nM)
Summary of the method: as §1

[12] = test system: PPARg:RXRa IVT, anti-PPARg (NR concentration 270 nM, RXRa partner concentration 90 nM)
Summary of the method: as §1

[13] = test system: PPARg DBDmut:RXRa IVT, anti-PPARg (DBD mutation: PPARg1 K132A/R137A, NR concentration 270 nM, RXRa partner concentration 90 nM)
Summary of the method: as §1

[14] = test system: PPARg DBDmut IVT, anti-PPARg (DBD mutation: PPARg1 K132A/R137A, NR concentration 270 nM)
Summary of the method: as §1

[15] = test system: PPARg homodimer (NR concentration 180 nM)
Summary of the method: as §1

[16] = test system: PXR:RXRa (NR concentration 270 nM, RXRa partner concentration 90 nM)
Summary of the method: as §1

[17] = test system: PXR homodimer (NR concentration 270 nM)
Summary of the method: as §1

[18] = test system: RARa:RXR (NR concentration 270 nM, RXRa partner concentration 90 nM)
Summary of the method: as §1

[19] = test system: RARa homodimer (NR concentration 270 nM)
Summary of the method: as §1

[20] = test system: RARb:RXRa (NR concentration 270 nM, RXRa partner concentration 90 nM)
Summary of the method: as §1

| Sequence | PBM binding z-score [1] | PBM binding z-score [2] | PBM binding z-score [3] | PBM binding z-score [4] | PBM binding z-score [5] | PBM binding z-score [6] | PBM binding z-score [7] | PBM binding z-score [8] | PBM binding z-score [9] | PBM binding z-score [10] | PBM binding z-score [11] | PBM binding z-score [12] | PBM binding z-score [13] | PBM binding z-score [14] | PBM binding z-score [15] | PBM binding z-score [16] | PBM binding z-score [17] | PBM binding z-score [18] | PBM binding z-score [19] | PBM binding z-score [20] |
| --- | --- | --- | --- | --- | --- | --- | --- | --- | --- | --- | --- | --- | --- | --- | --- | --- | --- | --- | --- | --- |
| ATCTAAAGGTCGTGAGGTGAGTATACAGAAAGGC | 5.84 | 5.04 | 1.01 | 3.73 | 1.12 | 5.2 | 4.73 | 4.73 | 2.02 | 3.72 | 1.12 | 2.89 | 1.3 | 1.74 | 2.21 | 3.4 | 0.645 | 4.46 | 1.13 | 4.15 |
| ATCTCTAGGTAACCCAGTTCAGTGAATGCCGAAC | 0.242 | 0.741 | 0.606 | 0.843 | 0.72 | 1.72 | 1.52 | 1.69 | 0.311 | 1.12 | 4.06 | 4.47 | 1.33 | 1.28 | 1.12 | 1.64 | 1.23 | 0.719 | 0.547 | 0.652 |
| ACAGACAGGTGAGTGAAGGTAACTCCGCTGGACG | 0.216 | -0.067 | -0.195 | -0.498 | -0.566 | 0.0372 | 0.503 | -0.251 | 0.0064 | -0.389 | 0.529 | 0.681 | -0.384 | -0.279 | -0.155 | -0.132 | -0.203 | 0.0904 | -0.274 | 0.621 |
| TCTTGTAGAGCAACAGGAGGTTAAGAAAGATCGA | 0.207 | 0.661 | -0.177 | 0.486 | -0.586 | 1.12 | -0.0991 | 0.587 | 1.4 | 0.921 | 1.98 | 1.27 | 0.588 | 0.0668 | -0.265 | 0.413 | -0.46 | 0.506 | -0.541 | 0.184 |
| CGTCCAAGGTCAAGGTCAGTGAAAGAGACTCGAA | 7.52 | 5.66 | 1.09 | 4.51 | 0.985 | 6.12 | 6.53 | 6.21 | 2.56 | 4.65 | 3.52 | 4.76 | 0.429 | 0.164 | 4.38 | 4.81 | 1.28 | 5.07 | 1.75 | 5.75 |
| GCGGCTGGGGCAAAGCAGGTTACCATAAGGTTGG | 0.63 | 0.104 | -0.673 | 0.159 | -0.912 | 0.636 | 0.139 | -0.304 | -0.825 | -0.577 | 0.344 | 0.597 | -2.01 | -1.49 | -0.191 | 0.338 | -0.584 | 0.776 | -1.18 | 1.07 |
| CCTACTGGGCCATTCAGAGGTCATTAATCATATG | 2.24 | 3.76 | 5.48 | 3.81 | 0.468 | 3.74 | 1.99 | 2.79 | 0.44 | 2.02 | 4.22 | 4.37 | 0.0729 | 0.0343 | 2.11 | 4.17 | 2.46 | 3.83 | 0.0599 | 2.88 |
| TCTAGTTTGTCAAAGGTCACACACTCGAAATGCG | 6 | 5.79 | 5.08 | 5.68 | 2 | 6.11 | 8.39 | 8.19 | 7.6 | 8.39 | 2.53 | 4.9 | 1.7 | 3.34 | 4.88 | 5.82 | 1.78 | 6.66 | 2.78 | 4.98 |
| GGAACGAGGGCAAGTTGATAGTAGAGTTTGATGG | 0.866 | 0.53 | -0.29 | 0.413 | -0.108 | 1.74 | 1.01 | 0.848 | 0.216 | 0.579 | 3.65 | 2.79 | 0.241 | -0.486 | 0.584 | 0.965 | 1.17 | 0.509 | 0.408 | 2.76 |
| CCAGACAGGTGCGAAGGTAACTCAGCCTCGATTA | -0.321 | -0.36 | -0.34 | -0.424 | -0.755 | -0.406 | 0.0695 | -0.0964 | -0.987 | -0.523 | -0.128 | -0.749 | -1.66 | -1.77 | -0.207 | -0.494 | -0.385 | -0.323 | 0.0972 | -0.199 |
| AATAGCAGGCCAAGTTTGGGTCACTCAAACAAAG | 0.16 | 0.399 | -0.166 | 0.913 | -0.947 | 1.72 | 0.314 | 0.478 | -0.511 | 0.171 | 1.2 | 1.95 | -0.692 | -0.417 | 0.551 | 1.05 | -0.42 | 1.79 | -0.848 | 1.98 |
| CCAACTAGGTCACAGAGGTCAAAGTCCGTGCGTA | 7.03 | 6.68 | 7.62 | 6.53 | 2.14 | 6.53 | 9.3 | 7.99 | 5.85 | 7.48 | 8.13 | 8.5 | 1.22 | 2.03 | 5.09 | 6.64 | 11.9 | 7.08 | 2.03 | 5.31 |
| CCTGCTAGGTCATGGTGAGCTAATCTACAGTATG | 3.57 | 2.37 | -0.17 | 1.56 | -0.467 | 3.41 | 2.55 | 2.76 | 0.872 | 1.78 | 4.15 | 3.71 | 1.17 | 0.341 | 0.897 | 1.14 | -0.321 | 2.29 | -0.0406 | 3.77 |
| CCAAGCAGGCCAGGGTCACTCAAGCATTTCGCTT | 2.12 | 1.76 | -0.279 | 1.95 | -0.754 | 3.07 | 0.977 | 1.81 | -0.229 | 0.599 | 0.264 | 0.738 | -0.543 | -1.4 | 1.53 | 2.65 | -0.14 | 3.4 | 0.312 | 2.61 |
